Source: PubChem
MITF primary: blocks human microphthalmia-associated transcription factor; inhibition, % at 2.6 µM; AID 1259374; AlphaScreen MITF homodimerization, bead proximity signal; hit rate 0.91% among 650,000; in the data active means inhibition above about 50%;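 further: 0% = vehicle wells with protein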
GPR151 activ: activates the human receptor GPR151; Q8TDV0; PathHunter beta-arrestin GPR151 cells, luminescence; activation, % at 11.2 µM; hit rate 1% among 650,000; in the data active means activation above about 4.9%;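 further: 0% = median of compound wells and 100% = cells with positive control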
TEAD-YAP block: TEAD-YAP interaction inhibition; inhibition, % at 9.12 µM; HEK-TIYL cells, TEAD-Gal4/YAP UAS-luciferase luminescence; AID 1259422; hit rate 1.4% among 640,000; in the data active means inhibition above about 32%;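 further: 0% = median of test compound wells and 100% = reference inhibitor wells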
FBW7 activator: activators of human E3 ligase FBW7; hit rate 0.13% among 650,000; Q969H0; normalized activity (activation), % at 26.1 µM; AlphaScreen FBW7–phospho-cyclin E peptide binding, activator screen; in the data active means normalized activity above about 1.9%;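 further: purified mutant Fbw7 with reduced substrate affinity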
Target sequence (Q969H0 whole entry, looked up): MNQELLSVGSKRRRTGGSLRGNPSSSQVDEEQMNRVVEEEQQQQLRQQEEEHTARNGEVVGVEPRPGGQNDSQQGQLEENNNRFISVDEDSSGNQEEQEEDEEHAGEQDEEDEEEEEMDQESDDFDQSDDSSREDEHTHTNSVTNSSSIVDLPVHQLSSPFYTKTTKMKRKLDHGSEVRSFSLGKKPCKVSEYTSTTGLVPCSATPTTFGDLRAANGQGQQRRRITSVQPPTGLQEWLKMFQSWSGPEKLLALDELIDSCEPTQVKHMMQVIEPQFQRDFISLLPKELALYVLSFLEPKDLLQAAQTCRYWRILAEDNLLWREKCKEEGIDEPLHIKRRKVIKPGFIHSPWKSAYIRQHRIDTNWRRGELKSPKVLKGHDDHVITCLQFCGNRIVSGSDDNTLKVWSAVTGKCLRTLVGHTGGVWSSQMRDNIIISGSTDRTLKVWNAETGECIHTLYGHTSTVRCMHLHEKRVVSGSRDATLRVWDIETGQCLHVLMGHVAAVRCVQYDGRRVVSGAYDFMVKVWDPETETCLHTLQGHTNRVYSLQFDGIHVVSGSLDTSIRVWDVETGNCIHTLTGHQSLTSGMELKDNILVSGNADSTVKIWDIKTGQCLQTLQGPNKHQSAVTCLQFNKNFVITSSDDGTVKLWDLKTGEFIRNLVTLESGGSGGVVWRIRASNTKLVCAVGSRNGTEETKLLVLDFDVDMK
Starred values were filed as active, the others as inactive. Compounds with a hit are over-represented: about 3.5% of the library has one in this group of screens.

SMILES	MITF primary	GPR151 activ	TEAD-YAP block	FBW7 activator
COC(=O)C1=C(C)NC(=O)NC1c1cc([N+](=O)[O-])ccc1OC (centres undefined)	2	1	5	0
COC(=O)/C(=C/c1ccc(Cl)cc1)NC(=O)c1ccco1	7	2	-5	0
OC(COc1ccccc1)CN1CCOCC1 (centres undefined)	-1	0	1	0
Cc1cnc(Nc2ccncc2)nc1NCc1ccccc1	21	1	40*	0
O=C1c2ccccc2C(=O)N1CCN1CCCC2(C1)Nc1ccccc1-n1cccc12 (centres undefined)	7	0	-4	0
COc1ccc(Br)cc1S(=O)(=O)N1CCN(C(c2ccccc2)c2ccccc2)CC1	18	0	5	0
COc1cc(Nc2cc(N3CCc4ccccc4C3)nc(N)n2)cc(OC)c1OC	5	3	37*	0
O=C1c2ccccc2NC2(CCCCC2)N1c1ccc(O)cc1	-13	-2	58*	0
Cn1cccc1C(CNS(=O)(=O)c1cc(F)ccc1F)N1CCCC1 (centres undefined)	-9	-1	-4	0
CN(C)/C=C1\CCCCN2C(=O)/C(=C\c3ccc(Cl)cc3)N=C12	5	-1	-10	0
Cc1nc2ccccn2c1-c1csc(Nc2ccc(N)cc2)n1	6	0	54*	0
Oc1ccc(CCNc2nc(Nc3ncccn3)nc3c2ncn3-c2ccsc2)cc1	1	-1	56*	0
COc1ccc(OC)c(/C=C2/N=C(c3cccc([N+](=O)[O-])c3)OC2=O)c1	15	1	3	1.9*
CCN(Cc1ccccc1)S(=O)(=O)c1cc(C(=O)Nc2ccc(C)c(F)c2)ccc1F	-6	2	57*	0
CC1CCN(CCCC(=O)c2ccc(F)cc2)CC1	10	0	7	0
Cc1cnc(Nc2ccc(N3CCOCC3)cc2)nc1NCCOc1ccccc1	14	3	48*	0
C#CCOc1ccc(Br)cc1C1NC(C(=O)O)CS1 (centres undefined)	17	1	2	0
CCC(C(=O)O)c1ccc(N2CC(O)=C(c3ccccc3)C2=N)cc1 (centres undefined)	-10	0	-13	0
CN1CCC(=NNC(=O)c2ccccc2)CC1	19	-2	-50	0
Cc1ccc(CNC(=O)c2cnc3ccccn23)o1	27	-1	-23	2.1*
CC1=C(C(=O)Nc2nc3ccccc3s2)C(c2ccc(Br)cc2)C2=C(CC(C)(C)CC2=O)N1 (centres undefined)	-13	0	2	0
CN(CC(=O)N1CCc2ccccc21)S(=O)(=O)c1cccc2cnccc12	16	0	34*	0
COc1ccc2c(c1)C1C=CCC1C(c1ccc(C(=O)O)cc1)N2 (centres undefined)	52*	-2	-14	-1
c1ccc(OCCNc2ncnc3nc(N4CCN(c5ccccn5)CC4)[nH]c23)cc1	12	3	1	0
Cc1ccc(NCCNC(=O)Nc2ccccc2F)nn1	-2	-2	0	1
SMILES	MITF primary	GPR151 activ	TEAD-YAP block	FBW7 activator
CC(=O)[C@@]12CCCC[C@@H]1CC1C3CC=C4CC5(CC[C@]4(C)C3CC[C@@]12C)OCCO5 (some centres undefined)	-4	-1	13	0
O=S(=O)(NCc1ccncc1)c1ccc(Br)cc1Br	5	1	32*	0
CCOC(=O)C1CCCN(S(=O)(=O)c2cc(C(=O)Nc3ccc(Oc4ccccc4)cc3)ccc2F)C1 (centres undefined)	8	-1	53*	0
O=C(N/N=C/c1cc([N+](=O)[O-])ccc1Cl)c1cccnc1	-3	0	-6	0
COc1ccc(C(=O)N/N=C(\C)CC(=O)Nc2ccccc2Br)cc1OC	-12	-2	41*	0
CCOCCCNCC(O)COc1c(Cl)cccc1Cl (centres undefined)	30	-1	52*	0
N#C/C(=C\c1cccc(Cl)c1Cl)c1nn(CCO)c(N)c1C#N	9	1	49*	0
Cc1cc(NS(=O)(=O)c2ccc(NC(=O)CCCOc3ccc(Cl)cc3)cc2)no1	1	2	4	2.9*
COc1ccc(Cc2cnc(NC(=O)COc3ccccc3OC)s2)cc1	-1	1	48*	1
O=C(c1ccc2c(=O)n(-c3ccccc3)c(=S)[nH]c2c1)N1CCOCC1	-2	-1	-5	0
Cc1cc(-c2cccc3cnc(Nc4ccc(-n5cnc(C)n5)cc4)nc23)ccn1	6	1	62*	1
CCS(=O)(=O)N1CCN(Cc2ccc(OC)c(Br)c2)CC1	44	1	7	0
CCN(CC)C(=O)C1CCCN(c2nc(Nc3cc(OC)c(OC)c(OC)c3)c3ncn(CCN4CCCC4=O)c3n2)C1 (centres undefined)	9	-1	7	0
COc1ccc(CN(CCCN(C)C)CCCN(C)C)cc1OC	35	0	1	0
COc1cccc(-c2nc(COC(=O)c3[nH]c(C)c(C(C)=O)c3C)cs2)c1	10	1	44*	0
COc1ccccc1N1CCN(C(=O)Cn2c(C)cc3ccccc3c2=O)CC1	11	-1	-4	1
N#C/C(=C\C=C\c1ccc([N+](=O)[O-])o1)c1nc2ccccc2[nH]1	43	-1	59*	0
Cc1nn(-c2ccccc2)c(C)c1/C=N/Nc1cccc(C(=O)O)c1	7	-1	42*	0
Cc1ncc(C[n+]2ccccc2C)c(N)n1	-14	-2	-7	1
O=C(Cn1nnc(-c2ccccc2NC(=O)C2CC2)n1)Nc1ccccc1	-2	0	3	0
Cc1c(C(=O)N2CCN(c3cccc(Cl)c3)CC2)sc2ncnc(N3CCN(c4ccccc4)CC3)c12	-7	1	1	0
CC(C)CC1c2[nH]c3ccccc3c2CCN1C(=O)c1csnn1 (centres undefined)	4	1	40*	0
CCCOC(=O)CSC1=C(C#N)C(c2ccccc2)CC(=O)N1 (centres undefined)	7	1	57*	0
O=C(NCCOc1ccccc1)c1cccc(Nc2ccc(-n3ccnc3)cc2)n1	11	2	61*	0
COc1cc(Br)cc(/C=N/NC(=O)c2ccc(C)nc2)c1O	64*	0	28	-1
Cc1ccc(C)c(C(Nc2ccccn2)c2ccc3cccnc3c2O)c1 (centres undefined)	13	-1	76*	-1
c1cc(-c2ccc3cnc(Nc4ccc(-n5cnc(N6CCOCC6)n5)cc4)nc3c2)c[nH]1	6	4	53*	-1
